In PubChem BioAssay AID2116 (The Scripps Research Institute Molecular Screening Center, 2009) one finds activation data, which are given here for five compounds.

Values without a mark were called inactive. Active and inactive are the calls of the source. No rule for the calls is given here.

The target in this assay is Mucolipin-2 (Homo sapiens) (UniProt Q8IZK6). In words: activators of mucolipin-3 and mucolipin-2 – cell-based, patch clamp, Fura-2 profiling panel (AID 2116). As to conditions: HEK293 cells, TRPML2 Fura-2 Imaging; at 10 µM; stronger effect = higher value.
Take `Cc1ccc(S(=O)(=O)Nc2ccccc2-c2ccccc2)cc1`: the activation is below 1%. The result for `O=S(=O)(Nc1ccccc1N1CCOCC1)c1ccc(Cl)s1` reads 7.14%; that for `O=S(=O)(Nc1ccccc1N1CCCCC1)c1ccc(Cl)s1`, below 1%. Regarding `O=S(=O)(NC1CCCCC1N1CCOCC1)c1ccc(Cl)cc1` (stereo not given), the activation is 54.5% (active). Regarding `Cc1ccc(N2CCN(S(=O)(=O)N3CCCCC3)CC2)c(C)c1`, the activation is 23.5% (active).
